From PubChem BioAssay AID602292 (National Center for Advancing Translational Sciences (NCATS), 2012)
Screen size: about 1,300 compounds; about 380 (29%) were called active. Not shown: some 37% with an inconclusive outcome. Calls come from the whole dose curve; as a rule, active = well fitted inhibition curve with a large enough effect; inconclusive = small, poorly fitted or top-dose-only effect; inactive = flat fitted curve, though single readings scatter. The list shows a part of the results. A call without a number means that no potency is given here.

What follows are compounds tested against Thyrotropin receptor (Homo sapiens) (UniProt P16473) (assay: qHTS for antagonists of the Thyroid Stimulation Hormone Receptor: Hit Validation in Primary Screen). Settings: TSHR-expressing cells, cAMP antagonist mode; series mostly up to 58 µM.
Sequence of Thyrotropin receptor (Homo sapiens) (P16473 whole entry, looked up): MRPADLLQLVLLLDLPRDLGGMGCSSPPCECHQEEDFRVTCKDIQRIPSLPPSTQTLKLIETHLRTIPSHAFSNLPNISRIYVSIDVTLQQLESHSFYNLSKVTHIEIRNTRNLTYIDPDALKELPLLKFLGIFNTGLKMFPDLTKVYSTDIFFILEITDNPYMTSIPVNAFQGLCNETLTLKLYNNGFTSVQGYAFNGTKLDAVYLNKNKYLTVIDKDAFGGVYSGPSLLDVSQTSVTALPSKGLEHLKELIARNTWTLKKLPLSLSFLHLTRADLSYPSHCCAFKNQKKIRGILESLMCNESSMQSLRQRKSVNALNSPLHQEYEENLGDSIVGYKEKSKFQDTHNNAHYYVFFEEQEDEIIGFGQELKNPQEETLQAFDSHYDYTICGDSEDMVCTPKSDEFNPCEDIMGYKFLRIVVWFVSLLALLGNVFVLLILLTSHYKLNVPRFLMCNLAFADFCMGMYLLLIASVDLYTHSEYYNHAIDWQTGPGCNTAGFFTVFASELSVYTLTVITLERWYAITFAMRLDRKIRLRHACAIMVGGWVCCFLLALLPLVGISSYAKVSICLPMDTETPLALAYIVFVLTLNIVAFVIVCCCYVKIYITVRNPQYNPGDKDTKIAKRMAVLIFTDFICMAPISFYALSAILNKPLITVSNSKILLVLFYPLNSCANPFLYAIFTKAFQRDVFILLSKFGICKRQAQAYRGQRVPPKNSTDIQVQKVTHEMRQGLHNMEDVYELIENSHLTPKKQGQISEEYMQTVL
Procedure, shortened: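 TSHR-expressing cells were pretreated with compound, then stimulated with TSH at EC80 (4nM final) for 2 hours at 37 deg C. Cellular cAMP measured by competitive HTRF (anti-cAMP cryptate, cAMP-d2) after 30 min at room temperature.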
Note: nearly all actives have a fitted effect of over 80% in size.
Potency is the fitted concentration of half-maximal effect.

Row | SMILES | Potency
1 | CCOC(=O)N1CCN(C(=O)CCc2ccccc2)CC1 | inactive
2 | N#Cc1c(SCc2c(Cl)cccc2Cl)nc(N)[nH]c1=S | 19 µM (active)
3 | O=[N+]([O-])c1ccc(Sc2cccc[n+]2[O-])c2nonc12 | 8.49 µM (active)
4 | CC(C)S(=O)(=O)C1=NSC2=NC(=O)/C(=C\c3ccc(-c4ccccc4)o3)C(=N)N21 | 3.79 µM (active)
5 | O=C1c2cccc3c(O)ccc(c23)C(=O)N1c1ccc(Cl)cc1 | 30.1 µM (active)
6 | O=C(c1ccc2c(c1)OCO2)N1CCN(S(=O)(=O)c2ccc(Cl)cc2)CC1 | inactive
7 | CC1(C)CC(O)CC(C)(C)N1CC(O)COCc1ccccc1 (stereo unspecified) | inactive
8 | O=C(CSc1ccc2nnc(CCNC(=O)c3ccccc3)n2n1)NCc1ccc(F)cc1 | inactive
9 | Cn1nnnc1SCC1=C(C(=O)O)N2C(=O)C(NC(=O)C3CC3c3ccccc3)C2SC1 (stereo unspecified) | inactive
10 | CC(C)COc1cccc(-c2cc(C(=O)Nc3ccon3)c3ccccc3n2)c1 | inactive
11 | CCCCCCSc1ccc(-c2nc3ccc(Cl)cn3c2NCCCC)cc1OC | inactive
12 | O=C(O)c1cccc(NC2=C(Cl)C(=O)c3ccccc3C2=O)c1 | 23.9 µM (active)
13 | O=C(CSc1n[nH]c(=O)n1C1CC1)c1ccc2c(c1)OCCO2 | inactive
14 | COc1cc(C(=S)N2CCCC2)ccc1OCc1ccc(C)cc1 | inactive
15 | CC(=O)Nc1ccc(-c2csc(NC(=O)Nc3ccccc3)n2)cc1 | 37.9 µM (active)
16 | Cc1c(Nc2cc(Cl)c3nonc3c2[N+](=O)[O-])c(=O)n(-c2ccccc2)n1C | 26.9 µM (active)
17 | CCSC1=NSC2=NC(=O)/C(=C\c3coc4ccccc4c3=O)C(=N)N12 | 1.69 µM (active)
18 | Cc1[nH]n(C)c(=O)c1C(=O)c1c(-c2c(Cl)cccc2Cl)noc1C | inactive
19 | COc1ccc(S(=O)(=O)Nc2ccccc2C(=O)Nc2nc(-c3ccc(F)cc3)cs2)cc1OC | 3.38 µM (active)
20 | Cc1cc(C(=O)CCl)c(C)n1CCc1ccccc1 | 30.1 µM (active)
21 | Cc1ccc(S(=O)(=O)/N=C2\C=C(Nc3cccc(C(=O)O)c3)C(=O)c3ccccc32)c(C)c1 | 30.1 µM (active)

Row | SMILES | Potency
22 | COc1ccc(CCNC(=O)c2ccc(-c3ccc([N+](=O)[O-])cc3Cl)o2)cc1OC | 23.9 µM (active)
23 | CCOc1ccccc1NC(=O)C(NCCc1ccc(OC)cc1)c1ccccc1 (stereo unspecified) | inactive
24 | Cc1cc(Cl)c(S(=O)(=O)N2CCSCC2)cc1OCC(=O)NC1CCCCC1 | 23.9 µM (active)
25 | O=C(O)c1nn(CC(=O)N2CCN(c3ncc(C(F)(F)F)cc3Cl)CC2)c(=O)c2ccccc12 | 21.3 µM (active)
26 | Cc1ccc(-n2[nH]c(C)c(/C=N/Nc3ccc([N+](=O)[O-])cc3[N+](=O)[O-])c2=O)cc1 | 6.75 µM (active)
27 | O=C(COCc1cc(-c2cccs2)on1)NC1CCCCC1 | inactive
28 | COCCNc1oc(Cc2cccc3ccccc23)nc1C#N | inactive
29 | COc1ccc(NS(=O)(=O)c2cc(NC(=O)/C=C/c3cc(OC)ccc3OC)ccc2N2CCCCC2)cc1 | inactive
30 | Cc1ccc(S(=O)(=O)c2c(C(=O)c3ccccc3)cnc3cc4c(cc23)OCCO4)cc1 | inactive
31 | CCCCCc1c2c(cc(O)c1C(=O)O)OC(=O)c1c(cc(OC)cc1C(=O)CCCC)O2 | 33.8 µM (active)
32 | COc1ccccc1CNC(=O)CSc1nc(N)c(C#N)c(-c2cccs2)c1C#N | 37.9 µM (active)
33 | Cc1ccc(F)cc1CNC(=O)c1cc(COc2ccc3ncccc3c2)on1 | 21.3 µM (active)
34 | O=C(NC(Nc1nc2ccc([N+](=O)[O-])cc2s1)(C(F)(F)F)C(F)(F)F)c1cccnc1 | 7.57 µM (active)
35 | Cc1ccc(-c2nnc(SCC(=O)NC3CCCC3)n2C)cc1 | inactive
36 | CCCN1CCN(CCCNC(=O)Cn2nc(C)n3c(cc4cc(OC)ccc43)c2=O)CC1 | inactive
37 | CCOc1ccccc1/C=C/c1onc(C)c1S(=O)(=O)N1CCC(C(=O)N2CCCCCC2)CC1 | inactive
38 | COc1cc(C(C)=O)ccc1OCC(=O)Nc1ccc(C)c(S(=O)(=O)N2CCCCCC2)c1 | 19 µM (active)
39 | COc1cc(NC(=O)Cn2nc(C(F)(F)F)c(Br)c2C)cc([N+](=O)[O-])c1 | 26.9 µM (active)
40 | CC(=O)N1c2ccc(S(=O)(=O)N3CCC(C(=O)NC(C)c4ccccc4)CC3)cc2CC1C (stereo unspecified) | inactive
41 | Cn1c(CNC(=O)c2ccc(Cl)cc2)nnc1SCC(=O)NC1CCCC1 | inactive
42 | Cc1ccccc1NC(=O)CCc1c(C)nn(-c2ccc(N3CCOCC3)nn2)c1C | inactive

Row | SMILES | Potency
43 | Cc1ccc(OCc2cc(C(=O)NCC3COCCO3)no2)cc1C (stereo unspecified) | inactive
44 | COc1ccc(NC(=O)CCC2CCCCC2)cc1S(=O)(=O)N1CCCCC1 | 37.9 µM (active)
45 | CNc1c(NC(=O)c2ccc3c(c2)OCO3)c(=O)oc2ccccc12 | inactive
46 | O=C(COc1ccc(Cl)cc1)NCc1nnc(SCC(=O)NC2CCCCC2)o1 | inactive
47 | O=C(Nc1ccncc1)C1CCN(S(=O)(=O)c2cccc(C(F)(F)F)c2)CC1 | inactive
48 | CCCCNC(=O)c1sc(=S)n2c1[nH]c(=O)c1ccccc12 | 4.78 µM (active)
49 | Cc1c(N=Nc2c(-c3ccc([N+](=O)[O-])cc3)[nH]n(C(N)=S)c2=O)cccc1[N+](=O)[O-] | 3.79 µM (active)
50 | CC(=O)N1c2ccc(S(=O)(=O)N3CCC(C(=O)NC4CCCCC4C)CC3)cc2CC1C (stereo unspecified) | inactive
51 | N#Cc1ccc(C(=O)Nc2nc(-c3cccs3)c(C(=O)C(F)(F)F)s2)cc1 | 6.01 µM (active)
52 | CCOC(=O)C1C(c2cc(OC)c(OC)c(OC)c2)NC(=S)NC1(O)C(F)(F)F (stereo unspecified) | inactive
53 | COC(=O)c1ccc(C2C(Oc3ccccc3C)C(=O)N2CCc2ccc(OC)c(OC)c2)cc1 (stereo unspecified) | inactive
54 | CC1CCC(C(C)C)C(OC(=O)Cn2c(-c3ccccc3)[n+](C)c3ccccc32)C1 (stereo unspecified) | 30.1 µM (active)
55 | CC(Sc1nnc2c(n1)[nH]c1ccccc12)C(=O)N(C)C1CCCCC1 (stereo unspecified) | 26.9 µM (active)
56 | Cc1ccc(-n2nc3c(=O)n(C(C)C(=O)NC4CC4)nc(C)c3c2C)cc1 (stereo unspecified) | inactive
57 | CN(C)c1ccc(/C=C/c2cc[n+](C)cc2)cc1 | 37.9 µM (active)
58 | COc1cccc(/C=N/NC(=O)C(=O)N2CCCC2)c1O | inactive
59 | COCCCn1c(=O)c2sccc2n(Cc2cccc(C)c2)c1=O | inactive
60 | CC1CCCC(N2CCN(S(=O)(=O)c3ccccc3)CC2)C1 (stereo unspecified) | inactive
61 | CCOc1ccnc2c1c(=O)n(Cc1cc(OC)cc(OC)c1)c(=O)n2C | inactive
